Hit rate of the full screen: of about 68,000 compounds, about 2,700 (4%) showed an effect of 50% or more. What follows is part of a selection rich in strong results, with near analogues and random picks from the rest.

In this assay the test system is Plasmodium berghei. Kind of assay: Screen against P. berghei liver stage (PbLuc), transformed with Luciferase, at 2uM. It counts as functional, HepG2. To be noted: tested at 2 uM.
Regarding `COCc1ccccc1C(=O)N1CCCC(n2nc(C)cc2C)C1` (configuration not stated), the INHIBITION is given as 21.91%. In the case of `COc1ccccc1C(NCc1ccc(SC)cc1)c1nccn1C` (configuration not stated), the INHIBITION is 16.26%. Regarding `CN(Cc1ccco1)[C@@H]1CN(Cc2cccnc2)C[C@@H]2CCCO[C@@H]21`, the INHIBITION is recorded as 29.36%. As to `COCCN1CCN(c2cccc(C)n2)Cc2ccc(C)nc21`, the INHIBITION worked out at -21.77%.

In the case of `Cc1ccc(C(=O)N2CC(C(N)=O)O[C@H](C)C2)c(C)c1` (some centres not stated), the INHIBITION was determined as -3.25%.

Regarding `Cc1cc(C)n(C2CCCN(C(=O)CCNc3ncccn3)C2)n1` (configuration not stated), the INHIBITION is recorded as 70.27%. Regarding `Cc1cnc(NC(=O)c2ccc(C3CCCN3CC(C)C)s2)s1` (configuration not stated), the INHIBITION came out at 24.36%. In the case of `O=C(CCN1CCC(C(=O)c2cc(F)ccc2F)CC1)NC1CCCC1`, the INHIBITION worked out at 64.9%. In the case of `Cc1cccc(C)c1Oc1ncccc1CNC(=O)C1(C)CCCNC1` (configuration not stated), the INHIBITION worked out at 50.32%. Turning to `Cc1cc(CN(C)C(=O)NC2CCN(Cc3ccccn3)CC2)no1`, the INHIBITION was -7.82%. For `CN1CCOC[C@H]1c1nc(-c2ccc(F)cc2F)c[nH]1` the value was 3.55%. As for `O=C(NC1CCCCC1)NC1CCCc2c1cnn2CCO` (configuration not stated), the INHIBITION was -39.36%. In the case of `O=C(NC1CC1)[C@@H]1CCO[C@@H]2CCN(CC3CCC3)C[C@H]21`, the INHIBITION was 9.98%.

Turning to `CCc1nnc2n1CCN(C(=O)c1cnc3c(cnn3C(C)C)c1)C2`, the INHIBITION is reported as 24.05%.

Regarding `CS(=O)(=O)N1CCC(c2nnc(Cn3ccnc3)n2C2CC2)CC1`, the INHIBITION is given as -13.72%.

With `Cc1ccc(C)c(NS(=O)(=O)c2cc3c(c(C(=O)O)c2)OCCO3)c1`, the INHIBITION was -5.09%. With `Cc1cc(NC(=O)NCC(C)N2CCOCC2)n(C)n1` (configuration not stated), the INHIBITION turned out to be 25.53%. `CCCS(=O)(=O)N1C[C@@H]2C[C@H](C(=O)N3CCN(C)CC3)[C@H](C1)O2`: the INHIBITION is 72.68%. Consider `CCn1cc(NC(=O)C2CCN(Cc3noc(C4CC4)n3)CC2)cn1`, for which the INHIBITION amounted to 66.2%. For `O=C1CCC(c2nc(C3CCNCC3)no2)N1` (configuration not stated) the value was -6.77%; for `O=C(NCc1ccccn1)NCC(O)c1ccccc1C(F)(F)F` (configuration not stated), -19.62%.

Take `CN1CCNC(=O)C12CCN(Cc1ccco1)CC2`: the INHIBITION is on record as 27.42%. In the case of `Cc1nnn2c1COC(CNC(=O)c1cccn1C)C2` (configuration not stated), the INHIBITION is 42.4%.

`CCn1ncc(C(=O)NCc2ccc(C)c(OC)c2)c1C(F)(F)F`: the INHIBITION is reported as 55.52%. As for `CCO[C@@H]1CO[C@@]2(CCCN(S(=O)(=O)c3cccnc3)C2)C1`, the INHIBITION is 27.16%.

As to `Cc1cc(NC(=O)NCc2ccccn2)n(C)n1`, the INHIBITION worked out at 29.11%. Regarding `CCN(CCC1CCN(C(=O)NCc2nncn2CC)CC1)CC1CC1`, the INHIBITION stood at 56.4%.

`CC1CCC(O)(CSc2nnnn2C)CC1` (configuration not stated): the INHIBITION turned out to be 4.91%.

As for `CCN(Cc1ccc2c(c1)OCCO2)S(=O)(=O)N(C)C(C)C`, the INHIBITION is listed as 63.95%. With `Cc1cc(NCCOCCS(C)(=O)=O)nc2ccccc12`, the INHIBITION was 53.16%. As for `CC(=O)N1N=C(c2ccccc2)OC1C(=O)NCCC1=CCCCC1` (configuration not stated), the INHIBITION is listed as 85.54%. On to `Cc1ccc2nc(C3CCN(CC4CC4)CC3)nn2c1`, for which the INHIBITION is given as 28.95%. For `Cn1cc(N2CC3(COCCN(Cc4nccs4)C3)OCC2=O)cn1` (configuration not stated) the value was 6.8%; for `CCCNC(c1cccnc1)c1ccc(F)c(C)c1` (configuration not stated), 62.36%. Regarding `OCC(CO)N1CCC(c2nnc(Cn3ccnc3)n2C2CC2)CC1`, the INHIBITION was 32.26%.

Consider `O=C1CC2(CCN(c3nncs3)C2)CN1c1cccc(F)c1` (configuration not stated), for which the INHIBITION is listed as 21.75%. For the molecule `Cc1ccc(N2CCC(N3C[C@@H](CN(C)C)[C@@H](CO)C3)CC2)cc1`, the INHIBITION is recorded as 27.85%. Regarding `O=S(=O)(CC1CCCO1)Nc1cc(Cl)ccc1-n1cccn1` (configuration not stated), the INHIBITION came out at -69.64%.

Consider `CCc1noc(CS(=O)(=O)c2cccc(OC)c2)n1`, for which the INHIBITION worked out at 38.33%.

In the case of `CCCc1noc(CNc2ccc(C(=O)N3CCCC3)cc2C)n1`, the INHIBITION is recorded as -11.2%. For the molecule `COc1ncccc1CNC(=O)NC(C)Cn1cccn1` (configuration not stated), the INHIBITION came to 31.7%. For `Cc1cccc(N(CCC(N)=O)CC(=O)Nc2cc(Cl)ccc2Cl)c1` the value was -10.14%; for `NC(=O)CCn1cc(CNCc2csc(N)n2)c2ccccc21`, 72.49%; for `CN(C)c1ccc(NC(=O)C2CN(Cc3ccccc3)CCO2)cn1` (configuration not stated), 12.94%. For `Cc1cc(CN2C[C@@H]3CN(C(=O)c4ccsc4)CCO[C@@H]3C2)no1` the value was -89.19%. For `CNC(=O)c1nc(CN2CCOC(C(F)(F)F)C2)no1` (configuration not stated) the value was 65.76%; for `Cc1cc(C)nc(N2CCC(CNC(=O)c3ccccn3)CC2)n1`, 27.39%; for `Cc1cccc(CN2Cc3[nH]nc(COCC4CC4)c3C2)n1`, -4.06%. `CC(=O)N1CCCC1c1nccnc1Nc1ncccn1` (configuration not stated): the INHIBITION amounted to 13.33%. With `O=C(NCc1nnc2n1CCC2)c1cn(-c2ccccc2Br)nn1`, the INHIBITION is listed as -17.44%.

As to `Cc1nnc(NC(=O)NCc2ccc(F)cc2)s1`, the INHIBITION came to -12.41%. For `COc1ccc(C(C(=O)O)N2CCC(Cn3cccn3)CC2)cc1F` (configuration not stated), the INHIBITION was 15.46%. For `CN(CCc1cn[nH]c1)C(=O)C(c1ccc(F)cc1)N(C)C` (configuration not stated) the value was 38.67%. Take `CC(C)c1nc(C(=O)N2CCCC(N)CC2)cs1` (configuration not stated): the INHIBITION is given as -66.05%. For `COCCC1COC2(CCN(C(=O)c3ccccc3)CC2)C1` (configuration not stated) the value was -40.63%; for `Cn1cccc1CN(C(=O)CC(CC(=O)O)c1cccs1)C1CC1` (configuration not stated), 81.52%; for `Cn1ccnc(Sc2ccc(O)cc2)c1=O`, -31.15%. As for `CC(C)(C(=O)NCC(=O)NCc1ccccc1)c1ccccc1F`, the INHIBITION worked out at -3.22%. On to `COc1ccnc(N(C)Cc2csc(C)n2)n1`, for which the INHIBITION amounted to -21.99%. Consider `COc1cccc(CC2CN(C3CCN(C(C)=O)CC3)CCO2)c1` (configuration not stated), for which the INHIBITION is 17.75%. For `Cc1nc(C)c(CC(=O)NCc2cccnc2OC2CCCC2)c(=O)[nH]1` the value was -10.1%; for `Cc1nc2ccc(-n3ncnc3[C@@H]3CCCN3S(C)(=O)=O)cc2s1`, -35.1%; for `O=C(C1CCCO1)N1CCC(n2cc(-c3ccc(F)cc3)nn2)CC1` (configuration not stated), 31.51%. Take `Cc1ccc(C(=O)N2C[C@H]3CCC[C@@]3(COCc3cccnc3)C2)s1`: the INHIBITION was found to be -5.01%. Turning to `Cc1cccc(CS(=O)(=O)c2nnc(N3CCOCC3)s2)c1`, the INHIBITION stood at 22.34%. Consider `COc1ccc(CC(=O)N2Cc3nccn3CC(CN(C)C)C2)cc1` (configuration not stated), for which the INHIBITION was 35.26%. Regarding `Cc1nn(CC(=O)O)c(C)c1NS(=O)(=O)c1cc2ccccc2s1`, the INHIBITION turned out to be -38.97%.

As to `Cc1nn(C)c2nc(C3CC3)c(Cl)c(C(=O)O)c12`, the INHIBITION is 52.23%.

Regarding `Cc1noc(C)c1-c1ccc(C2CCCN2C(=O)c2ccncn2)nc1` (configuration not stated), the INHIBITION is 5.15%.

For the molecule `CC(C)(CNC(=O)Nc1nccs1)N1CCOCC1`, the INHIBITION is listed as 64.2%. For the molecule `O=C(C(c1ccc(F)cc1)N1CCCCC1)N1CCn2cncc2C1` (configuration not stated), the INHIBITION came out at 50.59%.

As to `FC(F)(F)c1nc(NC2CCCC2)c2ccccc2n1`, the INHIBITION is 15.52%. Consider `COc1cccc2c1OCC(CNC(=O)Cc1cnccn1)C2` (configuration not stated), for which the INHIBITION was -20.89%.

Regarding `O=C(Nc1ccc(-c2nc3c([nH]2)CCNC3)cc1)N1CCCC1`, the INHIBITION amounted to -15.03%. As for `COc1cccn(CC(=O)N(C)CCCOc2c(C)cccc2C)c1=O`, the INHIBITION is on record as -30.49%. As for `CCn1ccnc1CN1CCCN(C(=O)COC2CCCCC2)CC1`, the INHIBITION is listed as -2.87%. On to `CC(CNC(=O)c1c[nH]nn1)Oc1ccc(Cl)cc1` (configuration not stated), for which the INHIBITION is -4.64%.

Consider `O=S(=O)(NC1CCCN(c2ncccn2)C1)N1CCCCCC1` (configuration not stated), for which the INHIBITION was -56.93%. For `c1cnnc(N[C@@H]2CC[C@@H]3CN(Cc4c[nH]c5ccccc45)C[C@@H]32)c1` the value was -2.96%; for `CC(C)c1noc(OCC(=O)N(C)C(C)C)n1`, -6.48%; for `CCc1csc(C2CCCN(C(=O)c3ccc(=O)n(CC)n3)C2)n1` (configuration not stated), 60.09%. As to `Cc1cccc(-n2nc(CC(C)C)nc2CCC(=O)N(C)C)c1`, the INHIBITION was 8.13%. As for `N#Cc1c(Cl)nsc1N1CCN(CC2CC2)CC1`, the INHIBITION is recorded as 20.88%.

Consider `Cc1nc([C@H]2C[C@@H]3CCN(Cc4scnc4C)C[C@H]3O2)no1`, for which the INHIBITION was determined as 40.64%.

With `O=C(c1ccc2nccnc2c1)N1CCN(CCO)[C@@H]2CS(=O)(=O)C[C@@H]21`, the INHIBITION was 14.82%. Turning to `Cc1cccc(OCCNC(=O)CN2CCc3cncnc3C2)c1`, the INHIBITION is 51.94%. For `CCCc1cnc(C)nc1N1CCC(Cn2cc(CO)nn2)CC1` the value was 9.69%. As for `CCN1CCCC1CNC(=O)CCc1cccs1` (configuration not stated), the INHIBITION came out at 9.27%. Take `CCOCCN1CCN(Cc2coc(-c3cccc(F)c3)n2)CC1`: the INHIBITION came to 62.13%. For `CC(C)c1nc(C2CCCN2C(=O)CCn2cncn2)no1` (configuration not stated) the value was -15.92%. Consider `CC(C)c1cccc(-n2cc(O)c(C(N)=O)n2)c1`, for which the INHIBITION is listed as 11.9%. For the molecule `O=C(c1cc(F)cc(F)c1)N1C[C@H]2CNC[C@H]2C1`, the INHIBITION was 51.81%.

On to `Fc1ccc(CN2CC[C@H]3O[C@@H](COCC4CCOCC4)CC[C@H]32)cc1`, for which the INHIBITION was 32.31%.

In the case of `Cc1cc(CN2CCCC(Cn3cncn3)C2)on1` (configuration not stated), the INHIBITION worked out at 59.54%. For `Cc1ccc(C(=O)NCc2ccc(N(C)C)cc2)cn1` the value was 8.73%; for `O=C1CC(c2ccccc2F)c2c(n3ccsc3nc2=O)N1` (configuration not stated), 25.47%. Regarding `COCCN1CCCC(c2cncc(Oc3ccccc3OC)n2)C1` (configuration not stated), the INHIBITION came out at 41.56%. For `COCCN(C/C=C/c1ccccc1)Cc1ncc[nH]1` the value was -14%; for `O=C(c1ccco1)N1CCC2(CCC(=O)N2Cc2cccc(F)c2)CC1`, 33.16%. As to `COc1ccc(CN2CC[C@H]3[C@H]2CC(=O)N3Cc2cccc(C)n2)cc1`, the INHIBITION came out at 3.55%. For `Cc1cc(S(=O)(=O)N2CCCN3CCCC3C2)ccc1F` (configuration not stated) the value was 6.07%. Consider `CCCOc1cc(C)ccc1NC(=O)NCCNC(C)=O`, for which the INHIBITION is on record as -3.26%.

Turning to `Cc1cc(O)cc(=O)n1CCCC(=O)Nc1n[nH]c2cc(Br)ccc12`, the INHIBITION stood at -14.65%.

Regarding `O=C(NCc1cc[nH]n1)NC1CCCN(c2ncccn2)C1` (configuration not stated), the INHIBITION is 12.8%. As for `CO[C@H]1CC[C@H]2[C@H]1OCCN2C(=O)C1=CCCC1`, the INHIBITION is on record as 28.81%. Take `c1cnnc(N2CCCC(NCc3ccc(-n4cncn4)cc3)C2)c1` (configuration not stated): the INHIBITION is on record as 32.79%. Take `CC(C)Oc1ccc(C(=O)N2CCCC2c2cnn(C)c2)cn1` (configuration not stated): the INHIBITION is on record as 15.13%.

The values above are taken from ChEMBL document CHEMBL4513216, “Probing the Open Global Health Chemical Diversity Library for Multistage-Active Starting Points for Next-Generation Antimalarials” (ACS Infect Dis, 2020).
